Assay results published in PubChem BioAssay (NCI).
The panel holds about 79,000 compounds, 15% with a hit somewhere; the sample as a whole holds those more often. A number with no mark means an inactive call. Rule as the data show it: active = growth inhibition above about 70%; inactive = the rest.

Experiment: NCI Yeast Anticancer Drug Screen. Data for the mec2-1 strain (AID 157)
Conditions: S. cerevisiae mec2-1 strain, at 1.2 µM, stronger effect = higher value
Method in brief: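 Each compound was tested on mec2-1 yeast, a strain altered in DNA damage repair or cell cycle control. Growth inhibition is reported relative to vehicle.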

Row | Structure (SMILES) | growth inhibition [%]
1 | COc1ccc2nc3cccc([N+](=O)[O-])c3c(NCCNCCN(C)C)c2c1 | 2
2 | Cc1cccc(/C=N/NC(=S)NC2CCCCC2)n1 | 1
3 | COC(=O)C(=O)c1c(-c2ccc(Cl)c(Cl)c2)[nH]c2[nH]n(-c3ccccc3)c(=O)c2c1=O | -2
4 | c1ccc([P+](CCN2Cc3ccccc3C2)(c2ccccc2)c2ccccc2)cc1 | -15
5 | Cc1cc(C)c2[s+]snc2c1 | -3
6 | CC(C)(Br)C(=O)/C=C/c1ccccc1 | 5
7 | Cc1ccc(S(=O)(=O)NC(=O)C2C(=O)CC3(CCCCC3)CC2=O)cc1 | -25
8 | NC(=S)N1N=C2c3ccccc3CC[C@H]2[C@@H]1c1ccc(Cl)cc1 | -17
9 | O=[N+]([O-])/C=C/c1cc2ccc3ccccc3c2[nH]1 | 20
10 | O=C1C(=C2CCCC2)CCC1CN1CCCCC1 (configuration not stated) | -7
11 | OC(CC(O)(C(F)(F)F)C(F)(F)F)c1ccc(C(O)CC(O)(C(F)(F)F)C(F)(F)F)cc1 (configuration not stated) | 18
12 | COc1cc2c(cc1OC)[C@@H](Nc1ccc(C#N)cc1)C1COC(=O)[C@@H]1C2c1cc(OC)c(O)c(OC)c1 (some centres not stated) | -22
13 | O=c1cccccc1[O-].O=c1cccccc1[O-].O=c1cccccc1[O-].[Eu+3] | -1
14 | O=C1c2ccccc2C(=O)c2sc(Nc3ccccc3Cl)nc21 | -13
15 | NC(CCCCCCCCCCCCC(N)C(=O)c1ccccc1)C(=O)c1ccccc1 (configuration not stated) | -6
16 | CC1=C(C)C(=O)C2=C(OCCO2)C1=O | -3
17 | c1ccc(-c2cc(C3CO3)c3ccccc3n2)cc1 (configuration not stated) | -3
18 | S=C1C(=Nc2ccccc2)N(c2ccccc2)/C(=N\c2ccccn2)N1c1ccccc1 | -7

Row | Structure (SMILES) | growth inhibition [%]
19 | CCC(OC(C)=O)C1CC(C(C)C)CCC1C (configuration not stated) | 2
20 | CC(C)=CCc1c2c(c(O)c3c(=O)c(-c4ccc(O)c(O)c4)coc13)C=CC(C)(C)O2 | -89
21 | O=C(NC(N1CCN(c2cc3c(cc2F)c(=O)c(C(=O)O)cn3C2CC2)CC1)(C(F)(F)F)C(F)(F)F)c1ccccc1 | -2
22 | Fc1cc(F)c(F)c(S)c1F | -56
23 | COc1ccc2cc3c4cc5c(cc4cc[n+]3cc2c1OC)OCO5 | 9
24 | CCCCCCCCNCCCCCCCC | 2
25 | Nc1cc(Cl)ccc1Nc1ccccc1 | -42
26 | O=C(/C(=C/c1ccc(O)cc1)c1ccccc1)c1ccccc1 | -27
27 | O=Cc1ccccc1C=O | -17
28 | C1=CCN([B-](c2ccccc2)[C+]2CCCCC2)C=C1 | -1
29 | CC/C(=C(\c1ccccc1)c1ccc(OCC[N+](C)(C)C)cc1)c1ccccc1 | -6
30 | O=S(=O)(c1cccc(C(F)(F)F)c1)N1c2ccccc2-n2cccc2C1c1cccnc1 (configuration not stated) | -59
31 | Nc1ccc2c(c1)C(=O)c1c(F)cccc1-2 | 3
32 | CN(C)/C(=N/C(=S)Nc1ccccc1)SCc1ccccc1 | -5
33 | CCN(CC)C(=S)N/N=C(\C)c1ccccc1O | 3
34 | CC(C)OC(=O)NNc1cc(Cl)ccc1Cl | -4
35 | CC(C)CCC[C@@H](C)[C@H]1CC[C@H]2[C@@H]3CC[C@H]4C[C@H](N)CC[C@]4(C)[C@H]3CC[C@]12C | 0
36 | O=C1c2ccccc2-c2ccc(N=Cc3ccccc3)cc21 | -4

Same assay, conditions: S. cerevisiae mec2-1 strain, at 3.7 µM, stronger effect = higher value

Row | Structure (SMILES) | growth inhibition [%]
37 | COc1ccc2nc3cccc([N+](=O)[O-])c3c(NCCNCCN(C)C)c2c1 | -1
38 | Cc1cccc(/C=N/NC(=S)NC2CCCCC2)n1 | -6
39 | COC(=O)C(=O)c1c(-c2ccc(Cl)c(Cl)c2)[nH]c2[nH]n(-c3ccccc3)c(=O)c2c1=O | -7
40 | c1ccc([P+](CCN2Cc3ccccc3C2)(c2ccccc2)c2ccccc2)cc1 | 39
41 | Cc1cc(C)c2[s+]snc2c1 | -5
42 | CC(C)(Br)C(=O)/C=C/c1ccccc1 | 7
43 | Cc1ccc(S(=O)(=O)NC(=O)C2C(=O)CC3(CCCCC3)CC2=O)cc1 | -30
44 | NC(=S)N1N=C2c3ccccc3CC[C@H]2[C@@H]1c1ccc(Cl)cc1 | 9
45 | O=[N+]([O-])/C=C/c1cc2ccc3ccccc3c2[nH]1 | 33
46 | O=C1C(=C2CCCC2)CCC1CN1CCCCC1 (configuration not stated) | -12
47 | OC(CC(O)(C(F)(F)F)C(F)(F)F)c1ccc(C(O)CC(O)(C(F)(F)F)C(F)(F)F)cc1 (configuration not stated) | 38
48 | COc1cc2c(cc1OC)[C@@H](Nc1ccc(C#N)cc1)C1COC(=O)[C@@H]1C2c1cc(OC)c(O)c(OC)c1 (some centres not stated) | 5
49 | O=c1cccccc1[O-].O=c1cccccc1[O-].O=c1cccccc1[O-].[Eu+3] | 2
50 | O=C1c2ccccc2C(=O)c2sc(Nc3ccccc3Cl)nc21 | 32
51 | NC(CCCCCCCCCCCCC(N)C(=O)c1ccccc1)C(=O)c1ccccc1 (configuration not stated) | -15
52 | CC1=C(C)C(=O)C2=C(OCCO2)C1=O | -3
53 | c1ccc(-c2cc(C3CO3)c3ccccc3n2)cc1 (configuration not stated) | -1
54 | S=C1C(=Nc2ccccc2)N(c2ccccc2)/C(=N\c2ccccn2)N1c1ccccc1 | -1

Row | Structure (SMILES) | growth inhibition [%]
55 | CCC(OC(C)=O)C1CC(C(C)C)CCC1C (configuration not stated) | 3
56 | CC(C)=CCc1c2c(c(O)c3c(=O)c(-c4ccc(O)c(O)c4)coc13)C=CC(C)(C)O2 | -93
57 | O=C(NC(N1CCN(c2cc3c(cc2F)c(=O)c(C(=O)O)cn3C2CC2)CC1)(C(F)(F)F)C(F)(F)F)c1ccccc1 | -3
58 | Fc1cc(F)c(F)c(S)c1F | -55
59 | COc1ccc2cc3c4cc5c(cc4cc[n+]3cc2c1OC)OCO5 | 32
60 | CCCCCCCCNCCCCCCCC | 13
61 | Nc1cc(Cl)ccc1Nc1ccccc1 | -6
62 | O=C(/C(=C/c1ccc(O)cc1)c1ccccc1)c1ccccc1 | -20
63 | O=Cc1ccccc1C=O | -22
64 | C1=CCN([B-](c2ccccc2)[C+]2CCCCC2)C=C1 | -2
65 | CC/C(=C(\c1ccccc1)c1ccc(OCC[N+](C)(C)C)cc1)c1ccccc1 | 33
66 | O=S(=O)(c1cccc(C(F)(F)F)c1)N1c2ccccc2-n2cccc2C1c1cccnc1 (configuration not stated) | -32
67 | Nc1ccc2c(c1)C(=O)c1c(F)cccc1-2 | 2
68 | CN(C)/C(=N/C(=S)Nc1ccccc1)SCc1ccccc1 | -5
69 | CCN(CC)C(=S)N/N=C(\C)c1ccccc1O | -3
70 | CC(C)OC(=O)NNc1cc(Cl)ccc1Cl | 8
71 | CC(C)CCC[C@@H](C)[C@H]1CC[C@H]2[C@@H]3CC[C@H]4C[C@H](N)CC[C@]4(C)[C@H]3CC[C@]12C | -1
72 | O=C1c2ccccc2-c2ccc(N=Cc3ccccc3)cc21 | -2
